Assay [1] can be described thus: P-glycoprotein substrates identified in KB-3-1 adenocarcinoma cell line, qHTS therapeutic library screen (AID 1346986). Note: nearly all actives have a fitted effect of over 60% in size. The procedure, abridged: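 Viability by CellTiter-Glo after 72 h compound exposure at 37 degree C, 5% CO2. Cytotoxic call: curve class -1.1 to -2.4, maximum response >50%, AC50 < 10 uM, compared across KB-3-1 and P-gp-overexpressing KB-8-5-11.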
Background: qHTS replaces the single test concentration by a dilution series.

The nature of assay [2]: P-glycoprotein substrates identified in KB-8-5-11 adenocarcinoma cell line, qHTS therapeutic library screen (AID 1346987). Note: nearly all actives have a fitted effect of over 65% in size. Note: potency is the fitted concentration of half-maximal effect. An outline of the steps:
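In this qHTS, P-gp-rich KB-8-5-11 cells received library compounds across a concentration range. Viability was quantified by luminescence after 72 h at 37 degree C.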

Inconclusive results are not listed. Activity calls are given as the source filed them. Calls come from the whole dose curve; as a rule, active = well fitted curve in the direction sought with a large enough effect; inconclusive = small, poorly fitted or top-dose-only effect, or another doubt; inactive = no such curve, though single readings can be large; an effect the other way counts as inactive or inconclusive.

`COCCCNC(=O)c1ccc(Cn2c(=O)c3ccccc3n(Cc3ccc(C(C)C)cc3)c2=O)cc1`: the Potency entry in assay [1] and in assay [2] was “inactive” each time. On to `O=C([C@@H](Cc1cccc(C(F)(F)F)c1)NS(=O)(=O)c1cc(F)c2c(c1)CCNC2)N1CCCC1`, for which the Potency entry in assay [1] and in assay [2] was “inactive” each time. `Fc1ccc(-c2nc(C3CCNCC3)sc2-c2ccnc(NC3CC3)n2)cc1`: the Potency in assay [2] was 13 µM (active). Same read-out and setting: the figure for `COc1cc2nc(N3CCN(C(=O)c4ccco4)C4CCCCC43)nc(N)c2cc1OC` (configuration not stated) is 14.6 µM (active); for `c1ccc2c(CCC3CCNCC3)c[nH]c2c1` it is “inactive”.
